We go through nine molecules from PubChem BioAssay (NCI).

Compounds without any hit were thinned out: in the full panel of roughly 83,000, 20% have a hit.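 For each line, cells grew in 96-well plates with the test compound present at a single concentration for 48 hours.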 A number with no mark means an inactive call. The source made the active and inactive calls. How the source made its calls: active means growth percent below 10; inactive means the rest.

What all share (assay): NCI-60 one-dose screen, 48 h (100 = growth as untreated, 0 = no growth, -100 = all killed)
For one assay, the system named is HCT-15 colon. As to conditions: 10 µM unless noted.
In the next assay the test system is HT29 colon. To be noted: 10 µM unless noted.
For the next assay, the system named is SNB-75 CNS. To be noted: 10 µM unless noted.
For the next assay, the system named is SNB-19 CNS. To be noted: 10 µM unless noted.
The next assay relates to U251 CNS. As to conditions: 10 µM unless noted.
In another assay the test system is PC-3 prostate. To be noted: 10 µM unless noted.
A further assay deals with SK-MEL-5 melanoma. To be noted: 10 µM unless noted.
The subject of a further assay is UACC-62 melanoma. To be noted: 10 µM unless noted.
Another assay concerns LOX IMVI melanoma. As to conditions: 10 µM.
A further assay has as its system SK-MEL-28 melanoma. As to conditions: 10 µM unless noted.
The subject of the next assay is SK-MEL-2 melanoma. As to conditions: 10 µM unless noted.
The next assay concerns EKVX NSCLC. To be noted: 10 µM unless noted.
A further assay has as its system SN12C renal. To be noted: 10 µM unless noted.
The test system of the next assay is UO-31 renal. As to conditions: 10 µM unless noted.
The subject of the next assay is TK-10 renal. As to conditions: 10 µM unless noted.
The test system of the next assay is ACHN renal. To be noted: 10 µM unless noted.
In the next assay the test system is CAKI-1 renal. To be noted: 10 µM unless noted.
A further assay relates to CCRF-CEM leukemia. As to conditions: 10 µM unless noted.
A further assay deals with MOLT-4 leukemia. To be noted: 10 µM unless noted.
The next assay relates to A498 renal. To be noted: 10 µM unless noted.

As to `CCOC(=O)c1ccc(NC(C)=O)o1`, the growth in the assay with HCT-15 colon was 106%; with HT29 colon, 102%; in the assay on SNB-75 CNS, 94.3%; with SNB-19 CNS it was 97.1%; with U251 CNS, 94.1%; in the assay on PC-3 prostate, 95.8%. Also, the growth is 97.9% in the assay with SK-MEL-5 melanoma; 90.4% with UACC-62 melanoma; 95.4% in the assay with LOX IMVI melanoma; 118% in the assay with SK-MEL-28 melanoma; 99.6% with SK-MEL-2 melanoma; 111% in the assay on EKVX NSCLC. The growth is 95.1% in the assay on SN12C renal; 87.4% in the assay on UO-31 renal; 100% in the assay with TK-10 renal; 108% in the assay on ACHN renal; 103% with CAKI-1 renal; 98.8% with CCRF-CEM leukemia. Also, the growth in the assay on MOLT-4 leukemia was 79.1%.
As for `CC(C)OCC(CCl)OC(=O)Nc1ccccc1` (stereo not given), the growth in the assay on HCT-15 colon was 108%; in the assay on HT29 colon, 102%; with SNB-75 CNS, 92.2%; in the assay on SNB-19 CNS it was 105%; with U251 CNS, 97.2%; in the assay on PC-3 prostate, 98.8%. The growth with SK-MEL-5 melanoma was 101%; in the assay on UACC-62 melanoma, 101%; in the assay on LOX IMVI melanoma it was 97%; with SK-MEL-28 melanoma, 111%; in the assay with SK-MEL-2 melanoma it was 102%; in the assay on EKVX NSCLC, 104%. The growth was 96.7% in the assay on SN12C renal; 80.9% in the assay with UO-31 renal; 91.7% in the assay with TK-10 renal; 105% in the assay with ACHN renal; 98.2% in the assay with CAKI-1 renal; 103% in the assay with A498 renal. The growth in the assay with MOLT-4 leukemia was 99.9%.
For `C=CC(C)C(C)(C)O` (stereo not given), the growth with HCT-15 colon was 104%; in the assay on HT29 colon, 101%; in the assay with SNB-75 CNS, 101%; in the assay on SNB-19 CNS, 109%; with U251 CNS, 103%; in the assay with PC-3 prostate, 100%. The growth in the assay on SK-MEL-5 melanoma is 107%; with UACC-62 melanoma, 102%; with LOX IMVI melanoma, 99.2%; with SK-MEL-28 melanoma, 113%; in the assay with SK-MEL-2 melanoma it was 100%; with EKVX NSCLC, 105%. In addition, the growth in the assay on SN12C renal was 109%; with UO-31 renal it was 87.2%; with TK-10 renal it was 104%; in the assay with ACHN renal it was 106%; in the assay with CAKI-1 renal, 94.5%; in the assay with A498 renal, 91.4%. Besides, the growth in the assay on MOLT-4 leukemia was 95.2%.
Take `CCOC(=O)c1c(C)[nH]c(C)c1C=O`: the growth with HCT-15 colon was 107%; with HT29 colon, 107%; in the assay on SNB-75 CNS, 94.2%; with SNB-19 CNS it was 97.1%; in the assay on U251 CNS, 88.2%; in the assay with PC-3 prostate, 82.7%. For the same molecule, the growth was 101% in the assay with SK-MEL-5 melanoma; 91.2% with UACC-62 melanoma; 97.9% with LOX IMVI melanoma; 109% in the assay on SK-MEL-28 melanoma; 102% with SK-MEL-2 melanoma; 102% in the assay with EKVX NSCLC. Further, the growth in the assay on SN12C renal was 95.8%; in the assay on UO-31 renal, 104%; with TK-10 renal, 95.9%; in the assay with ACHN renal, 102%; in the assay on CAKI-1 renal, 99.8%; with CCRF-CEM leukemia, 79.8%.
For the molecule `COC1=C(OC)C(=O)C(SC/C=C(\C)CCCC(C)CCCC(C)CCCC(C)C)=CC1=O` (stereo not given), the growth with HCT-15 colon is 17.2%; in the assay on HT29 colon it was 56.2%; in the assay on SNB-75 CNS, 27.8%; in the assay with SNB-19 CNS, 24.6%; in the assay on U251 CNS it was 15.4%; with PC-3 prostate, 10.8%. For the same molecule, the growth was -67.3% (active) in the assay on SK-MEL-5 melanoma; 26.7% in the assay with UACC-62 melanoma; 17.2% with LOX IMVI melanoma; 40.8% in the assay on SK-MEL-28 melanoma; -11.3% (active) in the assay on SK-MEL-2 melanoma; 27.6% in the assay with EKVX NSCLC. Moreover, the growth is 15.4% in the assay with SN12C renal; -3.97% (active) in the assay on UO-31 renal; 56% in the assay with TK-10 renal; 20.6% in the assay on ACHN renal; 102% in the assay on CAKI-1 renal; 16.8% with A498 renal. Besides, the growth with MOLT-4 leukemia is 10.4%.
For `CCCCCCCCCCCCCCCCCCSC(=N)N`, the growth in the assay with HCT-15 colon is 66.6%; in the assay on HT29 colon, 28.4%; in the assay on SNB-75 CNS it was 88.6%; in the assay with SNB-19 CNS, 89.2%; in the assay with U251 CNS, 72.3%; with PC-3 prostate, 65%. The growth in the assay with SK-MEL-5 melanoma is 98.3%; with UACC-62 melanoma, 77.6%; in the assay with LOX IMVI melanoma, 52.7%; with SK-MEL-28 melanoma, 93.5%; in the assay on SK-MEL-2 melanoma, 97.6%; in the assay with EKVX NSCLC it was 88.3%. Further, the growth in the assay with SN12C renal is 65.6%; in the assay with UO-31 renal it was 43.2%; in the assay with TK-10 renal, 65.5%; with ACHN renal it was 69.9%; in the assay with CAKI-1 renal, 79.4%; with A498 renal it was 84.7%. Moreover, the growth with MOLT-4 leukemia was 26.2%.
For `O=C(CCCl)OCCOc1ccccc1`, the growth in the assay on HCT-15 colon was 105%; in the assay with HT29 colon, 102%; with SNB-75 CNS it was 96.1%; in the assay with SNB-19 CNS it was 108%; in the assay on U251 CNS it was 99.9%; in the assay on PC-3 prostate it was 95.9%. The growth in the assay with SK-MEL-5 melanoma was 108%; in the assay with UACC-62 melanoma it was 108%; in the assay with LOX IMVI melanoma, 96.6%; with SK-MEL-28 melanoma it was 107%; in the assay on SK-MEL-2 melanoma, 104%; in the assay on EKVX NSCLC it was 109%. In addition, the growth in the assay on SN12C renal was 104%; in the assay with UO-31 renal it was 88.5%; in the assay with TK-10 renal, 100%; with ACHN renal it was 106%; in the assay on CAKI-1 renal, 102%; in the assay with A498 renal it was 89%. Moreover, the growth in the assay with MOLT-4 leukemia was 92.1%.
On to `C=C1C(=O)C2CCC1C2` (stereo not given), for which the growth with HCT-15 colon was 99.8%; in the assay on HT29 colon, 102%; with SNB-75 CNS, 103%; with SNB-19 CNS it was 107%; in the assay with U251 CNS, 109%; with PC-3 prostate, 105%. Further, the growth in the assay with SK-MEL-5 melanoma is 105%; in the assay on UACC-62 melanoma, 108%; in the assay on LOX IMVI melanoma, 106%; in the assay on SK-MEL-28 melanoma it was 119%; with SK-MEL-2 melanoma it was 101%; with EKVX NSCLC, 109%. The growth in the assay with SN12C renal is 104%; in the assay with UO-31 renal it was 82.2%; in the assay on TK-10 renal it was 109%; in the assay with ACHN renal it was 112%; in the assay on CAKI-1 renal, 101%; in the assay on A498 renal, 93.7%. In addition, the growth with MOLT-4 leukemia is 94.7%.
With `C=CCN1CCCC1=O`, the growth was 104% in the assay with HCT-15 colon; 96.3% in the assay on HT29 colon; 70.2% in the assay with SNB-75 CNS; 93.1% in the assay with SNB-19 CNS; 102% in the assay on U251 CNS; 94.6% with PC-3 prostate. Also, the growth is 101% with SK-MEL-5 melanoma; 86.1% in the assay with UACC-62 melanoma; 108% in the assay on LOX IMVI melanoma; 108% with SK-MEL-28 melanoma; 161% with SK-MEL-2 melanoma; 96.8% in the assay on EKVX NSCLC. The growth with SN12C renal was 94.2%; in the assay with UO-31 renal it was 101%; with TK-10 renal it was 90.2%; in the assay on ACHN renal it was 109%; in the assay with CAKI-1 renal, 95.8%; with A498 renal it was 91%. For the same molecule, in the assay with MOLT-4 leukemia, the growth is 93.8%.
